# Measurements taken from PMC4336329 (PLoS ONE, 2015).
# Out of some 310,000 compounds screened, about 14,000 (4.5%) showed an effect of 50% or more. The effect is printed as a negative number. Many of the other results were omitted from the sample, so strong results are more common in it than they were.
# Biological target: human ether-à-go-go-related gene (hERG) potassium channel (human, UniProt Q12809)
# Experiment: primary screen, population patch clamp on CHO cells stably expressing hERG; higher = less effect of the substance
# 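Also: peak tail current of the secondary pulse compared with the same well before compound.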
# Chain of human ether-à-go-go-related gene (hERG) potassium channel (Q12809 whole entry, looked up): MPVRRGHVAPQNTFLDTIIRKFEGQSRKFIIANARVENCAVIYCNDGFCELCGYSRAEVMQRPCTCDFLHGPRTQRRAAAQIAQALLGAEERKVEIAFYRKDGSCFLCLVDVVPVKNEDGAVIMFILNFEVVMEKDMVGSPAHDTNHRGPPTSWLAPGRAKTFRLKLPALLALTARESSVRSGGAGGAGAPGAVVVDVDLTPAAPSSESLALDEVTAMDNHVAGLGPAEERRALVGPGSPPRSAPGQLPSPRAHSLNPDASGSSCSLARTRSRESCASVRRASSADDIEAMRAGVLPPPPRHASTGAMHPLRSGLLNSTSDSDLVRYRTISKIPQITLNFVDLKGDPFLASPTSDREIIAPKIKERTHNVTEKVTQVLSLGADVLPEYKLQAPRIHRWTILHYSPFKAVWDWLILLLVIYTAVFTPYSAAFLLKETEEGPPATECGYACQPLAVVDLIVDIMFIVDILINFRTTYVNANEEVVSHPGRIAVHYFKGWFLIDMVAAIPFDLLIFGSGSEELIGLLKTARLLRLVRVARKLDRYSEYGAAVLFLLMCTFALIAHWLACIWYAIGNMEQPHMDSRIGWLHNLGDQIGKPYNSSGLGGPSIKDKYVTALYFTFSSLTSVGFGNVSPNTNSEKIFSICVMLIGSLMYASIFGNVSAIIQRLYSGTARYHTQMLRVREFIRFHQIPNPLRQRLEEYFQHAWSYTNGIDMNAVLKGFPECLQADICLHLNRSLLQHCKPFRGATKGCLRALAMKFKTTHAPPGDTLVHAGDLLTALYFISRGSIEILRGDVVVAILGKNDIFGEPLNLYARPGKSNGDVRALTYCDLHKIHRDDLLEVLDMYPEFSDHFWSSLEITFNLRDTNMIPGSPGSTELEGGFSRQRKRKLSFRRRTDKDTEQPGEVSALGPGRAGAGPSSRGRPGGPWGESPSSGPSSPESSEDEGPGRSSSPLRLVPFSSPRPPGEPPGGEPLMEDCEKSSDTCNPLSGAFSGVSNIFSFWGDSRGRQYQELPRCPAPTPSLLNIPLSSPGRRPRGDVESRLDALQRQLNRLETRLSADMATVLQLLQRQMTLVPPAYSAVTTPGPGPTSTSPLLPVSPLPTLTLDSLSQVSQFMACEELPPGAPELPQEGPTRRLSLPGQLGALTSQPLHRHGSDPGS
row,SMILES,"hERG current change (%, negative = inhibition) at 10uM"
1,Cc1nn(CCCC(=O)N2CCN(c3ccc(F)cc3)CC2)c(C)c1[N+](=O)[O-],-62.1%
2,COc1cc(CN2CCN(Cc3ccc4cc(F)ccc4n3)CC2CCO)cc(OC)c1 (stereo not drawn),-64.4%
3,Cn1c(CN2CCCC2)nc2cc(NC(=O)COc3ccc([N+](=O)[O-])cc3)ccc21,-38.6%
4,CCN1CCN(c2ccc(N3CCN(S(=O)(=O)c4cc([N+](=O)[O-])ccc4C)CC3)nn2)CC1,-54.4%
5,COc1ccc(-c2nc3ccccc3c(=O)n2-c2ccc(OC)cc2)cc1,-4.5%
6,CCCCC(C(=O)NC(=O)NCc1ccccc1)N1C(=O)c2ccccc2C1=O (stereo not drawn),11%
7,CCOc1cc(/C=N/NC(N)=O)cc(Br)c1OCC(=O)Nc1cccc2ccccc12,18.4%
8,O=C(C1CC(=O)N(c2ccc(F)cc2)C1)N1CCOCC1 (stereo not drawn),1.27%
9,O=C1CC(N2CCC(n3c(=O)[nH]c4ccccc43)CC2)C(=O)N1c1ccc(F)cc1 (stereo not drawn),-7.5%
10,CCOc1ccc(NC(=O)N2CCC(C(=O)c3ccc(F)cc3)CC2)cc1,-20.8%
11,CCOc1ccccc1N1CCN(Cc2cn[nH]c2-c2ccc(F)cc2)CC1,-72.3%
12,CC(=O)c1ccc(C(=O)N(CCN(C)C)c2nc3c(Cl)cccc3s2)cc1.Cl,-48.6%
13,COc1ccc(C)cc1NC(=O)COC(=O)c1ccc2ccccc2n1,3.24%
14,Nc1c(C(=O)CCC(=O)O)oc2ccc(Cl)cc12,-9.4%
15,CCc1nnc(NC(=O)CSc2nnc3ncccn23)s1,19.2%
16,O=C(COc1ccc(C(=O)NCCc2ccccc2)cc1)Nc1ccccc1,7.64%
17,O=C1C2CC=CCC2C(=O)N1CNc1ccccc1 (stereo not drawn),14.7%
18,O=C(NCC(=O)N(CCN1CCOCC1)C(C(=O)NC1CCCC1)c1cccs1)c1ccco1 (stereo not drawn),-0.929%
19,COc1ccccc1C(=O)Nc1c(C(=O)N(CCN(C)C)Cc2ccco2)oc2ccccc12,-82.7%
20,Cn1nc([N+](=O)[O-])nc1Oc1ccccc1C(=O)N1CCOCC1,17.4%
21,O=C(c1ccccc1)c1ccc(-c2ccc(O)cc2)cc1,10.1%
22,O=S(=O)(Nc1nc2ccccc2nc1N1CCc2ccccc2C1)c1ccc(Cl)cc1,7.74%
23,CC(C)[C@H](N)c1nnc(SCC(=O)c2ccc(Cl)cc2)o1.Cl,-14.2%

row,SMILES,"hERG current change (%, negative = inhibition) at 10uM"
1,Cc1ccc(C(=O)N2CCN(c3ccccn3)CC2)cc1,-14.3%
2,CCN(Cc1ccccc1)S(=O)(=O)c1cc(C(=O)OC)n(C)c1,-32.9%
3,CCOC(=O)c1c(C)n(C)c2cc(Br)c(C)cc12,23.3%
4,COC(=O)c1cccc(Nc2nc(-c3ccncc3)nc3ccccc23)c1,28.5%
5,Cc1ccc(N(Cc2ccccc2)C(=O)c2cccc(S(=O)(=O)N3CCOCC3)c2)cc1,-74.5%
6,CNC(=O)N(O)C1N(/N=C/c2c(F)cccc2Cl)C(=S)SC1(C)C (stereo not drawn),18%
7,CC1CCN(C(=O)c2ccc3c(c2)NC(=O)CN3)CC1,8.49%
8,Cc1cccc(C)c1NC(=O)c1cccc2c1C(=O)N(C1CCCCC1)C2,-7.01%
9,CCc1ccc(NC(=S)N(Cc2cccnc2)Cc2ccco2)cc1,-17.2%
10,CC(=O)Nc1ccc(NC(=O)c2ccc(N(Cc3ccccc3C)S(C)(=O)=O)cc2)cc1,-7.68%
11,COc1ccc(C(=O)CN2CCN(c3cc(C)nc4ccccc34)CC2)cc1,-68.8%
12,CCCCn1c(SCC(=O)N(CC)C2CCS(=O)(=O)C2)nc2cc(S(N)(=O)=O)ccc21 (stereo not drawn),-5.49%
13,Cc1ccc(C(C(=O)NC(C)(C)C)N(CCCN2CCOCC2)C(=O)c2ccc(-c3ccccc3)[nH]2)o1 (stereo not drawn),-76.5%
14,C=CCn1c(SCC(=O)N2CCOCC2)nc2sc3c(c2c1=O)CCCC3,-53.9%
15,CCC1CCCCN1CCNC(=O)CNS(=O)(=O)c1ccc2nc(C)sc2c1 (stereo not drawn),10.5%
16,COc1ccc(NC(=O)CN2CCN(c3ccc(Cl)cc3)CC2)c(OC)c1,-12.7%
17,COCCCn1c(-c2cccc(Cl)c2)nc2c1c(=O)[nH]c(=O)n2Cc1ccccc1,-0.77%
18,CCn1cc(CNC(=O)c2ccc3nc(Cc4ccc(OC)cc4)oc3c2)cn1,6.8%
19,C=CCn1c(SCC(=O)Nc2ccc3c(c2)OCCO3)nnc1-c1ccccn1,-28.3%
20,COc1ccccc1OCCCCN1CCN(c2ccccc2OC)CC1.O=C(O)C(=O)O,-43.1%
21,Cc1cc(N2CCN(C)CC2)nc2ccc(NC(=O)c3ccc4c(c3)OCO4)cc12,-62.2%
22,NC(=O)NCc1cccs1,7.27%
23,O=C(c1cc2ccccc2oc1=O)N(c1ccccc1)C1C=CS(=O)(=O)C1 (stereo not drawn),2.29%

row,SMILES,"hERG current change (%, negative = inhibition) at 10uM"
1,Cn1ncc(Br)c1C(=O)N/N=C/c1cccc(OC2CSC2)c1,-8.23%
2,CCOC(=O)c1c(NC(=S)NCc2ccccc2)sc2c1CCN(C(=O)OCC)C2,32.8%
3,O=C(CN1C(=O)C2CC=CCC2C1=O)Nc1ccccc1N1CCCC1 (stereo not drawn),6.41%
4,CCOc1ccc(NC(=O)N2CC=C(n3c(=O)[nH]c4ccccc43)CC2)cc1,-8.9%
5,O=C(CSc1nnc(-c2cccnc2)n1CCN1CCCCC1)Nc1cccc(Cl)c1,-79.8%
6,CC1(C)CC(=O)N(c2cccc(Cl)c2)C(=O)C1,10.4%
7,O=C(c1ccc(Cl)cc1)C1CCCN(Cc2cccc3ncccc23)C1 (stereo not drawn),-52.1%
8,CCOc1ccc(S(=O)(=O)Nc2cccc(C(=O)N(C)Cc3cccc(OC)c3OC)c2)cc1,-11.6%
9,CCC1(c2ccc(F)cc2)NC(=O)N(CC(=O)N2CC(=O)Nc3ccccc32)C1=O (stereo not drawn),-5.52%
10,CCN(CC)c1ccc2cc(C(N)=O)c(=O)oc2c1,9.31%
11,Cn1c(=O)[nH]c2ccc([N+](=O)[O-])nc21,9.62%
12,Cc1cc(C)c2c(CN3CCN(Cc4ccc5c(c4)OCO5)CC3)cc(=O)oc2c1C,-45.8%
13,Cc1ccoc1C(=O)NCCNc1ccc(Cl)cc1[N+](=O)[O-],-30.5%
14,CN(C)CCN(C(=O)c1ccc2c(c1)OCCO2)c1nc2c(Cl)cccc2s1.Cl,-59.3%
15,CN(C)CCCn1c2c(c(SCC(=O)Nc3cccc4ccccc34)nc1=O)CCC2,-38.4%
16,Cc1ccc(-c2c(C#N)c(N)nc3c2CCCCC3)o1,-5.84%
17,COC(=O)c1cc2sc(Cl)cc2n1CC(=O)N1CCCc2ccccc21,-1.75%
18,Cc1ccc(C(=O)N/C(=C/c2ccc(-c3cccc([N+](=O)[O-])c3)o2)C(=O)NCCCN(C)C)cc1,-80%
19,O=C(Cn1ncc2c3ccccc3n(Cc3cccc(Cl)c3)c2c1=O)N1CCC2(CC1)OCCO2,-69%
20,Cc1ccc(NC(=S)Nc2nc(CC(=O)Nc3ccccc3)cs2)cc1,13%
21,O=C(Nc1ccc(N2CCOCC2)c(Cl)c1)c1ccc(F)cc1,-3.11%
22,CCN(CC(=O)N1CCN(C)CC1)S(=O)(=O)c1ccc(Cl)cc1,-5.94%
23,CSCC[C@H](NC(=O)OCc1ccccc1)C(=O)O,-2.24%

row,SMILES,"hERG current change (%, negative = inhibition) at 10uM"
1,CCOc1ccc(NC(=O)C2CCCN2S(=O)(=O)c2ccc3c(c2)C(C)(C)C(=O)N3C)cc1 (stereo not drawn),-6.75%
2,COc1ccc(NC(=O)C2=C(C)Nc3ncnn3C2c2ccccc2C(F)(F)F)c(OC)c1 (stereo not drawn),2.77%
3,O=C(C1CCC(CNS(=O)(=O)c2cccc3nsnc23)CC1)N1CC=C(c2ccccc2)CC1 (stereo not drawn),-10.3%
4,CCOC(=O)c1nn(-c2ccc(C)cc2)c2nc(Nc3ccccc3)cc(=O)n12,21.9%
5,CCOC(=O)C1(CC2CCCCO2)CCN(S(=O)(=O)c2cc(C)cs2)CC1 (stereo not drawn),-59%
6,COCCNC(=O)c1c(N)n(/N=C/c2ccc(F)cc2)c2nc3ccccc3nc12,-0.595%
7,C=CCn1sc(N)c(C(=O)OCC)c1=S,0.673%
8,Cc1cccc(NC(=S)NC2CCSc3ccccc32)c1 (stereo not drawn),14.5%
9,CCCCOc1cc(C(=O)NCCN(CC)CC)c2ccccc2n1,-65.9%
10,Cc1cccc(NS(=O)(=O)c2cccc(C(=O)N3CCCC3)c2)c1,4.7%
11,Cc1c(C(=O)NCC(c2ccco2)N2CCCC2)oc2ccc(Cl)cc12 (stereo not drawn),-42.1%
12,CC(C(=O)N1CCc2ccccc21)N(C)CC(=O)Nc1ccccc1Cl (stereo not drawn),-29.2%
13,CCCCCCn1c(SCCCC)nc2c1c(=O)[nH]c(=O)n2C,1.97%
14,CCc1nnc(NC(=O)CSC(=S)N2CCOCC2)s1,14.6%
15,CCN(Cc1nc2cc(Cl)ccc2c(=O)[nH]1)C(=O)c1cccc(NC(=O)c2cccs2)c1,-24.7%
16,Cc1cc(N2CCCCC2)nc2ccc(NC(=O)c3ccc(Br)o3)cc12,-52.9%
17,CCNc1c(NCC)c(=O)c1=O,15.2%
18,CC(C)CCNC(=O)c1ccc2c(c1)ncn2C1CCCCC1,-42.8%
19,CN1/C(=C\C(=O)COC(=O)C2COc3ccccc3O2)C(C)(C)c2ccccc21 (stereo not drawn),9.13%
20,CCOC(=O)c1c(C)[nH]c(C(=O)CN2C(=O)NC3(CCCC3)C2=O)c1C,-1.87%
21,COc1cc(/C=N/Nc2ccc(F)cc2F)cc(OC)c1O,-2.17%
